# Laboratory results: PubChem BioAssay (Tox21)
# Inconclusive results are not listed. Values without a mark were called inactive. Active and inactive are the calls of the source. Calls follow the shape of the full dose curve.
# Target: Thyrotropin receptor (Homo sapiens) (UniProt P16473)
# Assay: qHTS assay to identify small molecule antagonists of the thyroid stimulating hormone receptor (TSHR) signaling pathway (AID 1259385); also: nearly all actives have a fitted effect of over 20% in size
# Conditions: TSHR-HEK293 cAMP HTRF, TSH-stimulated antagonist mode; series mostly up to 92.4 µM; activity change, negative = inhibition: at the top concentration
# Source text: U.S. Tox21 Program National Center for Advancing Translational Sciences [NCATS] NIH Chemical Genomics Center [NCGC] U.S. Environmental Protection Agency [EPA] National Institutes of Environmental Health Sciences [NIEHS] National Toxicology Program [NTP] U.S. Food and Drug Administration [FDA] Tox21 Assay Overview: TSHR is the receptor for thyrotropin (thyroid stimulating hormone or TSH), a member of the glycoprotein hormone family. TSH is released by the anterior pituitary gland and is the main regulator of thyroid gland growth and development. Upon binding circulating thyrotropin, a G-protein signal cascade activates adenylyl cyclase and […] cAMP concentration is increased. cAMP is a key second messenger involved extensively in cellular signal transduction pathways associated with the majority of G-protein coupled receptors (GPCRs). The activation of these GPCRs by neurotransmitters, lipids, nucleotides, peptides and hormones results in the activation or the inhibition of plasma membrane-bound adenylate cyclase through heterotrimeric G-proteins. A cell-based TSHR assay can be used to screen chemical compounds that modulate TSHR either in agonist or antagonist mode.
# Tox21 Assay Protocol Summary: TSHR-Hek293 cells were dispensed at 800 cells/4uL/well in 1536-well white plates using a Multidrop dispenser. After the assay plates were incubated at a 37C/5% CO2 incubator for 18 hrs, 23 nL of compounds dissolved in DMSO, positive controls or DMSO only was transferred to the assay plate by a pin tool, followed by 1 ul medium containing Ro20-1724. For the antagonist mode screening, 1 uL of TSH was added on the top of the cell/compound mixtures to achieve a final agonist concentration of 1.5 ng/mL. After 30 min of incubation at room temperature, 2.5 ul/well of cAMP-d2 and 2.5 ul/well of anti-cAMP-cryptate were added respectively into the assay plates using a Flying Reagent Dispenser. The plates were incubated at room temperature for 1 hr. The fluorescence intensity in the plates was measured using an Envision plate reader. Each test compound was measured at 15 concentrations and in triplicates.
# % is scaled to controls: 0 for no effect and ±100 for the full control effect; potency is read from the fitted curve at half-maximal effect.
# Chain of Thyrotropin receptor (Homo sapiens) (P16473 whole entry, looked up): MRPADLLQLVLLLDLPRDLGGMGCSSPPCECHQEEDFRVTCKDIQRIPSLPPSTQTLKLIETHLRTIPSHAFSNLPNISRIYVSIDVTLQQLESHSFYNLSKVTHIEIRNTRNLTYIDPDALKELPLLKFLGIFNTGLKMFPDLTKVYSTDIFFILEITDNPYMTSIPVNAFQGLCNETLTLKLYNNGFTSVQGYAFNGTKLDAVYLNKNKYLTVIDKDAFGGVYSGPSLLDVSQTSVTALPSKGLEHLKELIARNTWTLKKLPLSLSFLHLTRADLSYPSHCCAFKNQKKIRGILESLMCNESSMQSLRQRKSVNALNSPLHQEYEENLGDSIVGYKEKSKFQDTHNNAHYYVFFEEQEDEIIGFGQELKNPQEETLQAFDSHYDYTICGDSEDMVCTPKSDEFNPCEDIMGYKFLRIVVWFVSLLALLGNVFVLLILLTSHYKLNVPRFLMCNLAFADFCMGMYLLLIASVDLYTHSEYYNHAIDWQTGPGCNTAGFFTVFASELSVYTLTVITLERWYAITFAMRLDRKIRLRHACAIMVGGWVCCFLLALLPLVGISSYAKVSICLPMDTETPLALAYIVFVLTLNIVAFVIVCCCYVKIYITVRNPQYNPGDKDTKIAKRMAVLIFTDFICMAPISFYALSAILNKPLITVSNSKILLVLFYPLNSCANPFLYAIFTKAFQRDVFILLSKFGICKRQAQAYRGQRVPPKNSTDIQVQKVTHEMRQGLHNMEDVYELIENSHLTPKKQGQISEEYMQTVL
SMILES,"activity change, negative = inhibition",Potency
CCCCC(=O)OCC(=O)[C@H]1[C@H](C)C[C@H]2[C@@H]3C[C@H](F)C4=CC(=O)C=C[C@]4(C)[C@@]3(F)[C@@H](O)C[C@@]21C,-1.38% [at 42.5 µM],–
Cc1cc(C(=O)O)ccc1[N+](=O)[O-],-1.65%,–
CC(CSC(=O)c1ccccc1)C(=O)N1C[C@@H](Sc2ccccc2)C[C@H]1C(=O)O (stereo not given in full),-6.99% [at 19 µM],–
CN(C)CCN(Cc1ccccc1)c1ccccn1,0.599% [at 42.5 µM],–
CC1=CCCC(C)(C)C12CCC(C)O2 (stereo not given),8.7%,–
CC(C)C[C@H]1C(=O)N2CCC[C@H]2[C@]2(O)O[C@](NC(=O)[C@@H]3C=C4c5cccc6[nH]c(Br)c(c56)C[C@H]4N(C)C3)(C(C)C)C(=O)N12,3.19% [at 42.5 µM],–
COC(C)(C)CCO,-0.973%,–
CCc1c(C(=O)NN2CCCCC2)nn(-c2ccc(Cl)cc2Cl)c1-c1ccc(Br)cc1,-1.36%,–
CC/C=C\CCOC(=O)CC,-2.1%,–
CCC(Cl)CCC(Cl)C(Cl)CC(Cl)C(Cl)C(Cl)CCl (stereo not given),-0.0068%,–
CCCCCCCCCc1ccc(OCCOCCO)cc1,–,25.6 µM (active)
CCOCC(O)COc1ccc(NC(=O)CC[S+](C)C)cc1 (stereo not given),-0.766% [at 42.5 µM],–
CCO[Si](CCCCl)(OCC)OCC,-1.15%,–
O=C(Cl)c1cc(C(=O)Cl)cc(C(=O)Cl)c1,–,68.6 µM (active)
c1ccc(C(O[C@H]2CCCN(CCc3ccc4c(c3)OCO4)C2)c2ccccc2)cc1,-1.8% [at 42.5 µM],–
COC(C)OC,0.948%,–
NC(=O)C(c1ccccc1)(c1ccccc1)[C@@H]1CCN(CCc2ccc3c(c2)CCO3)C1,1.65% [at 42.5 µM],–
CCC(C)O (stereo not given),-0.295%,–
c1ccc(CNCCNCc2ccccc2)cc1,2.86% [at 42.5 µM],–
CN1CCC(N(Cc2cccs2)c2ccccc2)CC1,7.95% [at 42.5 µM],–

SMILES,"activity change, negative = inhibition",Potency
NC(N)=NCCC[C@H](N)C(=O)O,-0.191% [at 8.39 µM],–
C=C(C)C(=O)OCCOCC,-0.672%,–
CNCCCN1c2ccccc2CCc2ccccc21,–,29.8 µM (active)
CCOC(=O)Cc1cccc2ccccc12,-3.35%,–
C=CC(=O)OCCOCCOC(=O)C=C,9.66%,–
O=C(c1ccc(F)cc1)C1CCN(CCn2c(=S)[nH]c3ccccc3c2=O)CC1,-0.534% [at 42.5 µM],–
c1ccc(-c2ccccn2)nc1,-0.0393%,–
O=C(NCC1CN(c2ccc(N3CCOCC3=O)cc2)C(=O)O1)c1ccc(Cl)s1 (stereo not given),0.296% [at 42.5 µM],–
O=C(OCCCCCCOC(=O)c1ccccc1)c1ccccc1,-3.29%,–
O[C@@H](COc1cccc2ncccc12)CN1CCN(C2c3ccccc3[C@@H]3[C@H](c4ccccc42)C3(F)F)CC1 (stereo not given in full),4.51% [at 42.5 µM],–
CC1CCC(=O)C1=O (stereo not given),-2.12%,–
Cc1ccc(N=Nc2c(O)c(C(=O)O)cc3ccccc23)c(S(=O)(=O)O)c1,0.806% [at 42.5 µM],–
CCCCc1nc2cccnc2n1Cc1ccc(-c2ccccc2-c2nnn[nH]2)cc1,0.163%,–
CCCCC(CC)COC(=O)CCCCCCCCC(=O)OCC(CC)CCCC (stereo not given),0.46%,–
O=C(O)C(S)C(S)C(=O)O (stereo not given),-0.509% [at 42.5 µM],–
CCCCO,1.7%,–
CC(C)(COC(=O)c1ccccc1)COC(=O)c1ccccc1,-0.0901%,–
CCCCNc1ccc(C(=O)OCCOCCOCCOCCOCCOCCOCCOCCOCCOC)cc1,1.3% [at 42.5 µM],–
CCCC(=O)Nc1ccc(O)c(C(C)=O)c1,1.18% [at 42.5 µM],–
Cc1cccc(C)c1OCC(=O)N[C@@H](Cc1ccccc1)[C@@H](O)C[C@H](Cc1ccccc1)NC(=O)[C@H](C(C)C)N1CCCNC1=O,0.878% [at 42.5 µM],–
